# Only some compounds are listed: those with a hit (about 1.2% of all), similar ones and a draw of the others.
# VCAM1 TNFa inh: reduces TNF alpha induced VCAM1 expression in HUVEC; HUVEC TNFa-induced VCAM-1 immunofluorescence, high-content imaging; inhibition, % at 2 µM; 0.48% of 95,000 active;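 active = inhibition above the batch mean plus 3 SD, with images confirmed as a hit by eye, cut at about 37% in these data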;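 note: 0% = TNF-stimulated DMSO wells and 100% = unstimulated control wells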
# F-actin modifier: alters cytoskeleton assembly in HUVEC cells; HUVEC TNFa F-actin phalloidin imaging, high content; inhibition, % at 2 µM; 0.18% of 91,000 active; AID 836;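 active = inhibition above the batch mean plus 3 SD and confirmed as a hit by visual image inspection, cut at about 30% in these data, passing the limit was not always enough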
# HUVEC tox TNFa: HUVEC cytotoxicity counter-screen, TNF alpha stimulated; HUVEC TNFalpha-stimulated, Hoechst cell count, imaging; 0.17% of 93,000 active; cell count reduction, % at 2 µM;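 active = cell count reduction exceeding the screen mean by over 5 SD, scaled to untreated wells per plate, cut at about 78% in these data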;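 note: cells counted after 24 h of TNF alpha exposure following the 1 h pretreatment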
# E-sel TNF inh: TNF alpha driven E-selectin expression inhibition. HUVEC TNFa-induced E-selectin immunofluorescence, high content. inhibition, % at 2 µM. 0.71% of 120,000 active. AID 1246;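 active = inhibition above the batch mean plus 3 SD, and confirmed as a hit on visual image review, cut at about 43% in these data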;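 note: 0% = TNF-stimulated DMSO wells and 100% = unstimulated control wells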
# * marks the source's active call; other numbers are inactive results; u = inconclusive; x = not tested or not shown.
SMILES,VCAM1 TNFa inh,F-actin modifier,HUVEC tox TNFa,E-sel TNF inh
Cc1ccc(OCCOCCn2ccnc2)c(Br)c1,-10.2,1.7,-12.8,-9.5
O=[N+]([O-])/C=C/c1c(OCc2ccccc2)ccc2ccccc12,56.3*,x,-0.6,8.2
CCC(CC)n1[nH]c(=O)c2c(C)cc(C)nc21,49.2,3.5,81.0*,-22.0
O=C(Cn1cccc1C(=O)c1ccccc1)NCCN1CCOCC1,82.0*,u,43.8,-1.0
Cc1ccc(N2C(=O)CC2(C#N)c2ccc(OCc3ccccc3)cc2)cc1 (configuration not stated),-0.6,25.2,-73.0,-0.9
CCNCC(O)COCC(O)CNCC (configuration not stated),62.1*,9.6,77.6,-12.0
CCOC(=O)c1c(N/N=C/c2ccncc2)n[nH]c1C,x,x,x,26.6
CCNC(=O)CC1C(=O)N(c2ccc(C)cc2)C(=O)N1CCc1sccc1C (configuration not stated),x,x,x,5.3
C=C(C)c1cccc(C(C)(C)NC(=O)N2CCCCC2CC)c1 (configuration not stated),-28.3,1.8,2.2,56.9*
CCOC(=O)C1CCCN(C(=O)c2cc(=O)c3ccccc3o2)C1 (configuration not stated),-3.7,6.2,-34.5,-1.4
O=C(Nc1nnc(SCc2ccccc2)s1)c1cc2c(s1)CCCC2,-0.4,-1.2,11.4,x
Cc1cc(SCC(=O)c2cccs2)nc2ccccc12,x,x,x,75.2*
C=CCN1C(=O)/C(=C2/Sc3ccccc3N2CCCS(=O)(=O)O)SC1=S,0.4,64.8*,-36.9,-8.3
CCNC(=O)n1nccc1C(C)Oc1cccc(C(F)(F)F)c1 (configuration not stated),9.9,13.2,18.3,18.6
O=C(NCc1ccco1)c1cnn2c1NC(c1ccccc1)CC2C(F)(F)F (configuration not stated),-21.8,-17.6,-7.8,x
C=CCn1c(SCC(=O)Nc2ccc(C(=O)OCC)cc2)nnc1-c1sc(N)nc1C,92.3*,-7.8,-8.1,-17.3
Cc1ccc2cc(C)c3nnc(SCC(=O)Nc4nc5c(s4)CCCC5)n3c2c1C,-5.2,-0.6,-7.0,31.2
COC(=O)c1ccccc1NS(=O)(=O)c1ccc2c3c(cccc13)C(=O)N2,-19.0,-5.7,10.7,74.0*
CC(=O)C1=C(C)NC(SCc2ccc(C#N)cc2)=C(C#N)C1c1ccco1 (configuration not stated),x,x,x,35.7
NC(=S)N/N=C/c1ccc(-c2cc(Cl)ccc2Cl)o1,54.0*,-8.3,8.6,-27.9
CCOC(=O)c1cccc(NC(=O)CSc2nnc(C3CCCCC3)n2C)c1,26.1,0.3,-5.0,-17.1
CCCC(C)c1nnc(NC(=O)c2cc(C(=O)OC)cc([N+](=O)[O-])c2)s1 (configuration not stated),-27.8,17.8,x,16.0
COc1ccc(C)cc1S(=O)(=O)Nc1cccc(SC)c1,51.2*,-19.7,6.4,17.1
Cc1cc(NC(=O)CSc2nc(-c3ccco3)cc(C(F)(F)F)n2)no1,52.7*,-9.7,45.8,-1.6
O=c1c2c(nc3cc(-c4ccc(Cl)cc4)[nH]n13)CCS2,x,x,x,9.5
SMILES,VCAM1 TNFa inh,F-actin modifier,HUVEC tox TNFa,E-sel TNF inh
CC(=O)Nc1ccccc1Nc1cc(C#N)c(C#N)cc1[N+](=O)[O-],1.6,-8.5,-0.6,-43.2
CC(C)CC(=O)Nc1ccc2c3c(cccc13)CC2,x,x,x,-3.3
CCOC(=O)c1ccc(NC(=O)Cn2ncc(Cl)c(Cl)c2=O)cc1,x,x,x,99.7*
O=C(O)C1C2C=CC(O2)C1C(=O)Nc1ccc(S(=O)(=O)N2CCc3ccccc32)cc1 (configuration not stated),13.8,1.8,0.4,12.3
Nc1ccc(C(=O)OCC(=O)NC2CC2)cc1[N+](=O)[O-],x,x,x,-17.3
Cc1ccc(N2C(=N)/C(=C3/Nc4ccccc4S3)C(c3ccccc3)C2=O)cc1 (configuration not stated),x,x,x,-16.1
Cc1ccccc1NC1=C/C(=N\S(=O)(=O)c2cccs2)c2ccccc2C1=O,85.8*,-2.4,31.6,76.2*
CC(C)N1CCc2[nH]c(=S)[nH]c(=O)c2C1,x,x,x,-18.6
Oc1ccccc1C1=Nc2ncnn2C(c2ccccc2)C1 (configuration not stated),x,x,x,96.5*
Fc1ccc(CNc2nc(-c3ccccc3)nc3ccccc23)cc1,x,x,x,99.8*
Fc1ccc(C2CC(c3ccccc3)n3ncnc3N2)cc1 (configuration not stated),15.8,2.0,-9.5,-14.9
O=C(CCC1CCCCC1)NNC(=O)NC12CC3CC(CC(C3)C1)C2,0.7,-21.5,-23.6,-22.8
CC(C)c1nnc(NC(=O)CCC(=O)N2CCN(C3CCCCC3)CC2)s1,35.9*,-2.6,23.3,20.9
CC(C)c1ccc(-n2ccnc2SCC(=O)O)cc1,x,x,x,-6.4
CCCOc1ccc(/C(O)=C2/C(=O)C(=O)N(CCCn3ccnc3)C2c2ccco2)cc1 (configuration not stated),10.6,-10.9,-11.5,100.0*
Cc1c(N=C/C=C2/N(C)c3ccccc3C2(C)C)c(=O)n(-c2ccccc2)n1C,-38.4,-8.4,4.5,-13.2
Cn1nc(Oc2ncc(C(F)(F)F)cc2Cl)cc1C(F)(F)F,x,x,x,2.5
COCCn1c(SCC(=O)N2CCCCC2)nc2ccccc2c1=O,-16.2,-11.1,-4.8,95.7*
Cc1nn(-c2ccccc2)c(Cl)c1CN(C(=O)CCl)c1cccc2ccccc12,x,x,x,95.8*
[O-][n+]1onc2c1C(N1CCOCC1)CCC2N1CCOCC1 (configuration not stated),-9.6,2.3,-33.6,81.7*
Cc1cc(NC(=O)CCN2C(=O)/C(=C/c3ccccc3Cl)SC2=S)no1,x,x,x,-40.5
CC(C)C(=O)Nc1ccc(C(=O)NNC(=O)NC2CCCCC2)cc1,36.1*,1.7,27.7,-52.5
c1cncc(-c2nnc(-c3ccco3)o2)c1,1.0,-3.3,7.1,-1.0
CCOC(=O)c1ccccc1NC(=O)c1ccc(N(C)S(C)(=O)=O)cc1,-0.6,-5.2,-5.4,70.1*
CCOC(=O)c1ccccc1NC(=O)c1ccccc1N(C)S(C)(=O)=O,-25.7,0.7,x,-27.5
SMILES,VCAM1 TNFa inh,F-actin modifier,HUVEC tox TNFa,E-sel TNF inh
Cc1ccc(C(=O)OCn2ncc(Cl)c(Cl)c2=O)cc1,36.2*,-24.4,4.7,99.7*
CCCC(C)NC(=O)c1sc2nc3n(c(=O)c2c1C)CCC3 (configuration not stated),x,x,x,8.7
Cc1nonc1C1CCCN1C(=O)c1cc(COc2ccc(F)cc2Cl)on1 (configuration not stated),x,x,x,-3.6
c1ccc(Cn2nnnc2C(c2ccccc2)N2CCN(c3nc4ccccc4s3)CC2)cc1 (configuration not stated),23.4,21.4,-24.1,x
COc1ccc(Nc2cc(C(=O)NCCCN3CCN(C)CC3)c3ccccc3n2)cc1OC,x,x,x,1.9
Cc1ccc(NC(=O)CN(C)C(=O)/C=C/c2cccc(F)c2)cc1,x,x,x,-16.6
CC1Cc2cc(/C(O)=C3/C(=O)C(=O)N(CCCn4ccnc4)C3c3ccco3)ccc2O1 (configuration not stated),8.1,2.9,-17.4,0.8
O=C(CSc1nnc(Cc2ccccc2)o1)NC1CCCCC1,-0.8,7.7,4.9,-25.4
CC(C)Sc1nc2c(c(=O)n1-c1ccc(F)cc1)SCC2,94.5*,1.6,6.5,11.6
CN(CCC#N)C(=O)COC(=O)c1ccccc1C(=O)c1ccc(Cl)c([N+](=O)[O-])c1,x,x,x,99.8*
CCCOc1ccc([N+](=O)[O-])cc1C1NC(=S)NC(c2ccccc2)=C1C(=O)OCC (configuration not stated),24.6,-17.4,26.5,70.4*
O=C(O)C1C2C=CC(O2)C1C(=O)Nc1ccc(S(=O)(=O)Nc2ccccc2)cc1 (configuration not stated),14.5,38.4*,-16.1,21.4
CC(/C=N/NC(=O)c1cc(-c2ccncc2)nc2ccccc12)=C\c1ccco1,87.1*,-14.4,65.0,41.2
c1ccc(-c2nc(NCc3cccnc3)c3ccccc3n2)cc1,10.5,0.3,-9.9,-16.9
CC1Cc2cc(/C(O)=C3/C(=O)C(=O)N(CCCn4ccnc4)C3c3ccncc3)ccc2O1 (configuration not stated),5.7,-27.1,-10.9,58.3*

# Source: PubChem BioAssay
